Results from PubChem BioAssay (NCI).
The panel holds about 79,000 compounds, 15% with a hit somewhere; the sample as a whole holds those more often. Calls of active or inactive are those of the source. Cut-off read from the data, not from the text of the source: active = growth inhibition above about 70%; inactive = the rest.

Assays:
[1] = NCI Yeast Anticancer Drug Screen. Data for the rad50 strain (AID 155);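 note: 0% = growth of vehicle-only cultures of the same strain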; conditions: S. cerevisiae rad50 strain growth inhibition; at 50.0 µM; hits give high values
Outline: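 Vehicle-treated cultures provide the reference for the growth inhibition reported for compound-exposed, repair-deficient yeast.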

[2] = NCI Yeast Anticancer Drug Screen. Data for the mec2-1 strain (AID 157); conditions: S. cerevisiae mec2-1 strain, at 50.0 µM, hits give high values
Outline: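 Cells of the genetically defined mec2-1 yeast strain are incubated with test compound. Inhibition of growth is calculated against vehicle-treated controls.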

[3] = NCI Yeast Anticancer Drug Screen. Data for the sgs1 mgt1 strain (AID 161);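 note: 0% = growth of cultures given vehicle only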; conditions: S. cerevisiae sgs1 mgt1 strain, at 50.0 µM, hits give high values
Outline: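 Test agents were incubated with a DNA-repair-mutant yeast strain. Growth was then read and compared against vehicle-treated controls.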

[4] = NCI Yeast Anticancer Drug Screen. Data for the cln2 rad14 strain (AID 165);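 note: 0% = growth equal to vehicle treated cultures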; conditions: S. cerevisiae cln2 rad14 strain, at 50.0 µM, hits give high values
Outline: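 The screen exposed genetically defined yeast (cln2 rad14) to test compounds and scored growth inhibition relative to vehicle-treated controls.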

[5] = NCI Yeast Anticancer Drug Screen. Data for the bub3 strain (AID 167); conditions: S. cerevisiae bub3 mutant strain, at 50.0 µM, hits give high values
Outline: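 Mutant yeast screening strain plus compound; vehicle-treated cultures serve as the 0% inhibition reference.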

[6] = NCI Yeast Anticancer Drug Screen. Data for the mlh1 rad18 strain (AID 175); conditions: S. cerevisiae mlh1 rad18 strain growth inhibition; at 50.0 µM; hits give high values
Outline: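 Compound-treated yeast growth, normalised to vehicle controls. Strain bears defined DNA repair mutations.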

Measured: growth inhibition

CC1(C)C2CCC1(C)C(OC(=O)C1OC(O)C(O)C(O)C1O)C2 (stereo unspecified)
inactive: [1] -1.3% | [2] 24.9% | [3] 12.8% | [4] -2.75% | [5] 27.6% | [6] 28.9%

[N-]=[N+]=NC1CC(n2ccc(=O)[nH]c2=O)OC1CO (stereo unspecified)
inactive: [1] -16.6% | [2] -21.9% | [3] 3.3% | [4] -13.6% | [5] -12.8% | [6] -6.85%

CN(N=O)C(=O)NC(CCCCNC(=O)OCc1ccccc1)C(=O)OCc1ccccc1 (stereo unspecified)
inactive: [1] 5.95% | [2] -10.1% | [3] -2.8% | [4] -22.4% | [5] 11.6% | [6] -11.2%

Nc1[nH][nH]c(=O)c1N=Nc1ccccc1
inactive: [1] -7.75% | [2] -8.95% | [3] -1.15% | [4] -6.6% | [5] 8.4% | [6] 5.15%

COc1cccc(-c2nc3ccccc3c(=O)[nH]2)c1OC
inactive: [1] 33.2% | [2] -16.6% | [3] 10.1% | [4] 18.1% | [5] 16.5% | [6] 19.9%

CC(=O)C(C)(C)CCC(C)(C)C(C)=O
inactive: [1] 2.95% | [2] -12.6% | [3] -4% | [4] 13.1% | [5] 8.4% | [6] -20.6%

CCOC(=O)C(=O)C(/C(=N/N(C)C)C(=O)Nc1ccc(C)cc1C)c1nc2ccccc2[nH]c1=O (stereo unspecified)
inactive: [1] -21.7% | [2] -22.1% | [3] 3.8% | [4] 11.7% | [5] 1% | [6] 12.5%

COc1ccc([N+](=O)[O-])cc1OC
inactive: [1] 29.9% | [2] -0.15% | [3] 33.1% | [4] 1.65% | [5] 0.45% | [6] 16.1%

COC(=O)C(/C(=N/N)C(=O)Nc1cc(Cl)ccc1Cl)c1nc2ccc([N+](=O)[O-])cc2[nH]c1=O (stereo unspecified)
inactive: [1] -10.6% | [2] -13.3% | [3] 7.3% | [4] 10.5% | [5] 13.9% | [6] 15.6%

C[n+]1c(C2(O)CCCCCCCCCCC2)sc2ccccc21
inactive: [1] 3.8% | [2] 10.1% | [3] 1.5% | [4] -11.3% | [5] 1.4% | [6] 34.4%

COC(=O)C(c1ccccc1)C(CBr)(OC)c1ccccc1 (stereo unspecified)
inactive: [1] 18.8% | [2] 8.85% | [3] 12.5% | [4] 15.8% | [5] 13.6% | [6] 27.1%

S=C(Nc1ccc(N=Nc2ccccc2)cc1)SCc1ccc(Cl)cc1
inactive: [1] 28.4% | [2] 3.6% | [3] 20.6% | [4] 13.1% | [5] -2.75% | [6] 14%

Oc1cccnc1CN1CCOCC1
inactive: [1] -3.55% | [2] -14.3% | [3] -12.6% | [4] 8.8% | [5] -6.15% | [6] 6.95%

CC(Nc1cc(Cl)ccc1C(=O)O)C(=O)O (stereo unspecified)
inactive: [1] 0.9% | [2] 14.7% | [3] -9.75% | [4] -40.1% | [5] -11.2% | [6] -8.05%

O=C(Nc1ccc2ncccc2c1)Nc1ccc2ncccc2c1
inactive: [1] 12.9% | [2] -12.8% | [3] 4.2% | [4] -4.85% | [5] -10.4% | [6] 21.4%

COc1ccc(S(=O)(=O)c2ccc(F)cc2)cc1
inactive: [1] -22.1% | [2] -14.2% | [3] -3.65% | [4] -5.8% | [5] -12.7% | [6] -21.4%

COc1ccc(Cl)cc1NC(=O)Oc1cc2ccccc2cc1C(=O)Nc1ccccc1
inactive: [1] -9.4% | [2] -8.05% | [3] -21.4% | [4] -25.1% | [5] -3.25% | [6] -13.8%

C=C[Si](Cl)(Cl)c1ccccc1
inactive: [1] 15.9% | [2] -2.45% | [3] 1.65% | [4] -0.15% | [5] 6.5% | [6] 11.2%

Cc1ccc(S(=O)(=O)Nn2c(-c3ccccc3)c(C#N)c(-c3ccc([N+](=O)[O-])cc3)c(C#N)c2=O)cc1
inactive: [1] -0.65% | [2] 16.2% | [3] 8.6% | [4] 11.6% | [5] 20.1% | [6] 37%

Cc1ccccc1NC(=O)/C(C#N)=N\Nc1nc[nH]c1C(N)=O
inactive: [1] -33.7% | [2] -22.6% | [3] -11.8% | [4] 6.2% | [5] -45.9% | [6] 13.1%

Nc1ccc(Br)c2ccccc12
inactive: [1] 33.4% | [2] 22.1% | [3] 16.8% | [4] 19.4% | [5] 27.3% | [6] 46.4%

CC(C)[Si](C#CC[Si](C(C)C)(C(C)C)C(C)C)(C(C)C)C(C)C
inactive: [1] -13.8% | [2] -6% | [3] -17.4% | [4] -17.6% | [5] -20.3% | [6] -9.35%

CC(C)(Cc1ccc([N+](=O)[O-])cc1)[N+](=O)[O-]
inactive: [1] 7.95% | [2] 11.3% | [3] 4.3% | [4] -7.55% | [5] 12.4% | [6] -0.05%

O=c1c2ccccc2[nH]c2c(O)c3c(=O)c4ccccc4[nH]c3cc12
inactive: [1] -8.6% | [2] -2.05% | [3] 3.9% | [4] -4.4% | [5] 3.15% | [6] 4.05%

CCn1c(C)nc2c(N)cccc2c1=O
inactive: [1] 24.4% | [2] -4.75% | [3] -7.9% | [4] -6.6% | [5] -11% | [6] 2.75%

COC(=O)C(S)(NC(C)=O)C(C)C (stereo unspecified)
inactive: [1] 0.2% | [2] -10.5% | [3] -1.25% | [4] -30.4% | [5] -18.8% | [6] 16.1%

Cc1nc(Nc2ccc(Cl)cc2)c2cnn(-c3ccccc3)c2n1
inactive: [1] 29.1% | [2] -7.2% | [3] -8% | [4] -35.9% | [5] 6.75% | [6] 26.9%

COc1ccc(N=Cc2ccc(C#N)cc2)cc1
inactive: [1] 9.4% | [2] -25.2% | [3] -7.15% | [4] 7.95% | [5] -12.8% | [6] -4.9%

COc1ccc2c(c1)C1(C)CCCC(C)C1=CC2=O (stereo unspecified)
active: [1] 84% | [2] 78.3% | [3] 82.8% | [5] 87.8% | [6] 85%
inactive: [4] 28.1%

CC(=O)CC(=O)N1CCC(C)CC1
inactive: [1] 20.4% | [2] -24.9% | [3] -16.4% | [4] 27.6% | [5] -14.1% | [6] -10.2%

COCCCNc1ncnc2c1cnn2-c1ccc(Cl)cc1
inactive: [1] -1.3% | [2] -4.75% | [3] -0.25% | [4] 9.8% | [5] -9.45% | [6] -4.45%

O=C(O)C(Cc1ccc(OS(=O)(=O)Cc2ccccc2)cc1)NS(=O)(=O)Cc1ccccc1 (stereo unspecified)
inactive: [1] 29.9% | [2] 5.2% | [3] 8.1% | [4] 5.1% | [5] 12.4% | [6] 24.1%

O=C1CC(NC(=O)C(F)(F)F)c2c1csc2Br (stereo unspecified)
inactive: [1] -20.6% | [2] -2.55% | [3] -9.1% | [4] -12.6% | [5] -11% | [6] 20.2%

CCOC(=O)C(Nc1cc([N+](=O)[O-])ccc1C(=O)N1CCCCC1)(C(=O)OCC)N1CCCCC1
inactive: [1] 4.6% | [2] 12.8% | [3] 13.8% | [4] 3.8% | [5] 0.2% | [6] 15%

COC(=O)C(Cc1cn(C(C)=O)c2ccccc12)P(=O)(OC)OC (stereo unspecified)
inactive: [1] -13.3% | [2] -40.1% | [3] -5.25% | [4] 13% | [5] 25.4% | [6] -11.8%

CC1=C(C[Si](C)(C)C)CC(CO[Si](C)(C)C(C)(C)C)C2C(=O)N(C(=O)c3ccccc3)C(Cc3ccccc3)C12 (stereo unspecified)
inactive: [1] 21.6% | [2] 5.7% | [3] 2.05% | [4] -4.25% | [5] -3.95% | [6] 23.4%

C[N+]1(C)CCC(C(=O)c2ccccc2)CC1
inactive: [1] 1.15% | [2] 4.95% | [3] 5.6% | [4] -17.9% | [5] 17% | [6] 16.4%

[CH3][Ge]([CH3])([CH3])/[C](=[C](\c1ccccc1)[Ge]([CH3])([CH3])[CH3])c1ccccc1
inactive: [1] 39.6% | [2] -3.5% | [3] 10% | [4] 9.6% | [5] -1.5% | [6] 9.65%

O=C1Nc2cccc3cc(NCC(O)CCl)cc1c23 (stereo unspecified)
inactive: [1] 31.3% | [2] 8.5% | [3] 11.4% | [4] 17.9% | [5] 3.05% | [6] -23.9%

COC(=O)C(N)Cc1ccc(OCc2ccccc2)cc1 (stereo unspecified)
inactive: [1] -0.8% | [2] 5.2% | [3] -2.25% | [4] -4.25% | [5] 24.4% | [6] -5.35%

CN=C1c2ccccc2C(=O)c2c1c(O)n(-c1ccccc1)c2O
inactive: [1] 27.9% | [2] 15.3% | [3] 20.9% | [4] 21.5% | [5] 29.4% | [6] 36.8%
